The values that follow come from PubChem BioAssay (NCI).

Molecules are shown by their SMILES. This is part of a sample that, as a whole, favours compounds with a hit. Of some 83,000 tested, about 20% had one in any assay.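 Method: cells in 96-well plates; compound added at one concentration; 48 h incubation; percent growth measured; values under 10 scored active.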 Values without a mark were called inactive. Activity calls are given as the source filed them.

Test systems include HCT-15 colon; HT29 colon; SNB-75 CNS; SNB-19 CNS; U251 CNS; PC-3 prostate; SK-MEL-5 melanoma; UACC-62 melanoma; LOX IMVI melanoma; SK-MEL-28 melanoma; SK-MEL-2 melanoma; EKVX NSCLC; SN12C renal; UO-31 renal; TK-10 renal; ACHN renal; CAKI-1 renal; A498 renal; CCRF-CEM leukemia; MOLT-4 leukemia.
What all share (assay): NCI-60 one-dose screen, 48 h (100 = growth as untreated, 0 = no growth, -100 = all killed)
Conditions in all cases: 10 µM unless noted

`CSc1ncccc1C(=O)OCC(=O)Nc1oc(C)c2c(C)n[nH]c(=O)c12`: the growth in the assay on HCT-15 colon was 103%; in the assay with HT29 colon, 116%; with SNB-75 CNS, 85.3%; in the assay with SNB-19 CNS, 101%; in the assay on U251 CNS, 102%; in the assay with PC-3 prostate, 84.8%. The growth in the assay with SK-MEL-5 melanoma was 103%; in the assay with UACC-62 melanoma, 94.4%; in the assay on LOX IMVI melanoma it was 94.5%; in the assay on SK-MEL-28 melanoma, 109%; in the assay with SK-MEL-2 melanoma, 92.5%; with EKVX NSCLC it was 71%. The growth was 103% in the assay on SN12C renal; 91.7% in the assay on UO-31 renal; 102% in the assay on TK-10 renal; 106% with ACHN renal; 112% in the assay on CAKI-1 renal; 116% in the assay on A498 renal. The growth in the assay with CCRF-CEM leukemia was 79%.

In the case of `CCCCCCN1C(=O)/C(=c2\sc3n(c2=O)C2C(NN=3)N(CC)C(=O)N2CC)c2ccccc21` (configuration not stated), the growth with HCT-15 colon was 1.65% (active); in the assay with HT29 colon it was -24.7% (active); with SNB-75 CNS it was -38.4% (active); in the assay on SNB-19 CNS it was 22.5%; in the assay with U251 CNS, -21.3% (active); with PC-3 prostate, 15.2%. The growth in the assay on SK-MEL-5 melanoma is 26.8%; with UACC-62 melanoma it was 30.7%; in the assay with LOX IMVI melanoma, -23% (active); in the assay on SK-MEL-28 melanoma, 35.1%; with SK-MEL-2 melanoma, 50.1%; with EKVX NSCLC, 65%. Besides, the growth is 19.1% in the assay on SN12C renal; -2.09% (active) with UO-31 renal; 3.21% (active) in the assay with TK-10 renal; -43% (active) in the assay on ACHN renal; 4.26% (active) in the assay with CAKI-1 renal; -5.48% (active) in the assay on A498 renal. Also, the growth is 37.8% in the assay with CCRF-CEM leukemia and 49.4% with MOLT-4 leukemia.

For `COc1cc(C2CC(c3ccc(SC)cc3)=NN2C(C)=O)cc(OC)c1OC` (configuration not stated), the growth in the assay on HCT-15 colon was 47.5%; with HT29 colon it was 21.9%; with SNB-75 CNS, 11.9%; in the assay on SNB-19 CNS, 74.3%; in the assay on U251 CNS it was 62.7%; in the assay with PC-3 prostate, 58.3%. In addition, the growth with SK-MEL-5 melanoma was 70.2%; with UACC-62 melanoma, 57.9%; in the assay on LOX IMVI melanoma, 62.3%; in the assay on SK-MEL-28 melanoma it was 75.3%; in the assay with SK-MEL-2 melanoma it was 65.5%; in the assay on EKVX NSCLC, 74.5%. The growth in the assay with SN12C renal is 91.4%; with UO-31 renal, 71.2%; in the assay with TK-10 renal it was 86.2%; with ACHN renal it was 89.3%; in the assay on CAKI-1 renal, 65.5%; with A498 renal, 68.1%. Moreover, the growth with CCRF-CEM leukemia was 52.9%; in the assay on MOLT-4 leukemia it was 43.2%.

Take `COc1cc(CCC[P+](c2ccccc2)(c2ccccc2)c2ccccc2)c(OC)c(OC)c1OC`: the growth is 68.2% in the assay with HCT-15 colon; 112% in the assay with HT29 colon; 29.7% in the assay with SNB-75 CNS; 78% in the assay on SNB-19 CNS; 77.7% with U251 CNS; 75.6% in the assay on PC-3 prostate. In addition, the growth in the assay with SK-MEL-5 melanoma is 76%; with UACC-62 melanoma, 31.1%; with LOX IMVI melanoma it was 79.2%; in the assay on SK-MEL-28 melanoma it was 74.4%; in the assay with SK-MEL-2 melanoma, 80.5%; in the assay on EKVX NSCLC it was 72.7%. Besides, the growth is 77.5% in the assay on SN12C renal; 43.7% with UO-31 renal; 91% in the assay with TK-10 renal; 83.4% in the assay with ACHN renal; 39.7% with CAKI-1 renal; -6.09% (active) in the assay on A498 renal. For the same compound, the growth in the assay with CCRF-CEM leukemia is 65%.

`CCOC(=O)c1cn2ncnc(Oc3ccc(NC(=O)NCCN4CCOCC4)c(Cl)c3)c2c1C`: the growth was 96.3% in the assay with HCT-15 colon; 104% with HT29 colon; 76.8% in the assay on SNB-75 CNS; 95.1% in the assay with SNB-19 CNS; 98.4% with U251 CNS; 91.2% in the assay on PC-3 prostate. Further, the growth was 98.5% in the assay with SK-MEL-5 melanoma; 97.6% with UACC-62 melanoma; 99.7% in the assay with LOX IMVI melanoma; 97.1% with SK-MEL-28 melanoma; 113% in the assay with SK-MEL-2 melanoma; 96.3% in the assay on EKVX NSCLC. The growth in the assay on SN12C renal was 95.8%; with UO-31 renal, 80.8%; in the assay with TK-10 renal it was 98%; with ACHN renal, 99.5%; in the assay with CAKI-1 renal it was 87.7%; in the assay on A498 renal, 85.2%. For the same compound, the growth in the assay on CCRF-CEM leukemia is 96.6%.

With `CCc1ccccc1-n1c(N)c(C#N)c(-c2ccc(Cl)cc2)c(C#N)c1=O`, the growth was 108% with HCT-15 colon; 102% in the assay with HT29 colon; 90.5% with SNB-75 CNS; 111% in the assay with SNB-19 CNS; 119% in the assay with U251 CNS; 80.6% with PC-3 prostate. Moreover, the growth in the assay with SK-MEL-5 melanoma was 106%; in the assay with UACC-62 melanoma it was 98.6%; in the assay with LOX IMVI melanoma, 100%; with SK-MEL-28 melanoma it was 113%; with SK-MEL-2 melanoma, 117%; in the assay on EKVX NSCLC, 97.7%. The growth with SN12C renal was 106%; in the assay on UO-31 renal, 76.9%; in the assay with TK-10 renal, 157%; in the assay with ACHN renal it was 107%; with CAKI-1 renal it was 103%; with A498 renal, 127%. The growth in the assay on CCRF-CEM leukemia is -18.3% (active); with MOLT-4 leukemia, 105%.

With `COc1cc(C(=O)/C=C/c2sc(Cl)nc2Cl)cc(OC)c1OC`, the growth in the assay on HCT-15 colon is -57.2% (active); in the assay with HT29 colon it was 25.1%; in the assay with SNB-75 CNS it was 73.1%; in the assay with SNB-19 CNS, 77.6%; in the assay on U251 CNS, 6.7% (active); with PC-3 prostate, 50.8%. The growth in the assay with SK-MEL-5 melanoma is 88.7%; in the assay with UACC-62 melanoma it was 85.1%; with LOX IMVI melanoma, -86.5% (active); with SK-MEL-28 melanoma, 18.5%; with SK-MEL-2 melanoma, 82.7%; in the assay on EKVX NSCLC it was 55.6%. Also, the growth with SN12C renal was 7.55% (active); in the assay on UO-31 renal it was 67.2%; with TK-10 renal, 94.3%; in the assay with ACHN renal it was -94.7% (active); with CAKI-1 renal it was 37.1%; in the assay on A498 renal, 89.9%. For the same compound, the growth is 10.9% in the assay with CCRF-CEM leukemia and 23.2% in the assay with MOLT-4 leukemia.

Regarding `Cc1ccc(-c2nc(N3CCN(CC(=O)Nc4ccc(Cl)cc4)CC3)c3ccccc3n2)cc1`, the growth was 79.9% in the assay with HCT-15 colon; 80.8% with HT29 colon; 77.7% in the assay on SNB-75 CNS; 93.1% in the assay on SNB-19 CNS; 92.5% in the assay on U251 CNS; 80.6% with PC-3 prostate. For the same compound, the growth was 89% with SK-MEL-5 melanoma; 75.9% in the assay on UACC-62 melanoma; 97.4% in the assay on LOX IMVI melanoma; 99.8% with SK-MEL-28 melanoma; 103% in the assay on SK-MEL-2 melanoma; 85.4% in the assay with EKVX NSCLC. Further, the growth with SN12C renal was 90.4%; in the assay with UO-31 renal, 64.1%; with TK-10 renal it was 104%; in the assay on ACHN renal it was 98.3%; with CAKI-1 renal, 85.2%; with A498 renal it was 51.4%. Moreover, the growth is 88.9% in the assay on CCRF-CEM leukemia and 62.1% with MOLT-4 leukemia.
